Records with an inconclusive call do not appear. The source made the active and inactive calls. The calls were made as follows: active = hit-call score of the fitted dose curve at least 0.9, where 1 is the maximum; inconclusive = response in the unintended direction; inactive = score below 0.9.

In general, AC50 refers to the concentration at which the activity in the assay is half-maximal.

Chain of Nuclear receptor subfamily 4 group A member 2 (Homo sapiens) (P43354 whole entry, looked up): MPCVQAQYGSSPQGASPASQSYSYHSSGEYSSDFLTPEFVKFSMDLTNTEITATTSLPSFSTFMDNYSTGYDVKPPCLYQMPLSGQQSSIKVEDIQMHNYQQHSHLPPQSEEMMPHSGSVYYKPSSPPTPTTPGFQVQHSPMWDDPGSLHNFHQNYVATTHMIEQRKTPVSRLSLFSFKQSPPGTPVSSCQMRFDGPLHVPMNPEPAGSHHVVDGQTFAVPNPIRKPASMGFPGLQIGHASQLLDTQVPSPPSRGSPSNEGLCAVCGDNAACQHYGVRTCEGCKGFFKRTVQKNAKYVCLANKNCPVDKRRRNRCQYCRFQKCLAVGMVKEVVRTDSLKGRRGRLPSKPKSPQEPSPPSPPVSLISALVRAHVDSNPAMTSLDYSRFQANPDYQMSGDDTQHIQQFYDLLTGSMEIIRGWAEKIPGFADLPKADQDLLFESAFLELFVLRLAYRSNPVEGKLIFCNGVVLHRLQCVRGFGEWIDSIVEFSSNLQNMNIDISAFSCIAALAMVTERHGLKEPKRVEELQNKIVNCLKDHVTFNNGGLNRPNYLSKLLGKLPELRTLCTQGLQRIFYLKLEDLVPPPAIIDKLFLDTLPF

For this test, the target named is Nuclear receptor subfamily 4 group A member 2 (Homo sapiens) (UniProt P43354). Briefly: ATG_NURR1_TRANS: Attagene TRANS-FACTORIAL HepG2 Assay for human Nuclear Receptor Related Protein 1 (NURR1) (AID 2282985). Conditions: HepG2 Attagene TRANS reporter, mRNA readout. The protocol:
ATG_TRANS is a cell-based, multiplexed-readout assay that uses HepG2, a human liver cell line, with measurements taken at 24 hours after chemical dosing in a 24-well plate.ATG_NURR1_TRANS is one of 30 assay component(s) measured or calculated from the ATG_TRANS assay. It is designed to make measurements of mRNA induction, a form of inducible reporter, as detected with fluorescence intensity signals by Reverse transcription polymerase chain reaction (RT-PCR) and Capillary electrophoresis technology.Data from the assay component ATG_NURR1_TRANS was analyzed into 1 assay endpoint. This assay endpoint, ATG_NURR1_TRANS, was analyzed in the positive analysis fitting direction relative to DMSO as the negative control and baseline of activity. Using a type of inducible reporter, measures of mRNA for gain-of-signal activity can be used to understand the reporter gene at the transcription factor-level as they relate to the gene NR4A2. Furthermore, this assay endpoint can be referred to as a primary readout, because this assay has produced multiple assay endpoints where this one serves a reporter gene function. To generalize the intended target to other relatable targets, this assay endpoint is annotated to the nuclear receptor intended target family, where the subfamily is orphan.
Human liver HepG2 cells are transiently transfected with multiple reporter transcription units (MRTUs) in 6-well plates using FuGene 6 reagent (Roche; 3 ml FuGene/1 mg DNA). The MRTU constructs are regulated by a cis-regulating element (promoter). […] A major difference between the CIS and TRANS system is that in CIS activities of endogenous TFs are measured, whereas the TRANS assay evaluates changes in activities of exogenous, chimeric NR-Gal4 proteins. […] At the end of 24 hour incubation, total RNA was isolated using TriZol reagent (Invitrogen). The isolated RNA is then reverse-transcribed using oligo(dT) primer and Mo-MLV reverse transcriptase (Invitrogen) with DNAse I (Ambion) treatment for 30 min. The one-tenth of the produced cDNA was amplified by PCR using Taq DNA polymerase (Invitrogen) and two reporter sequence-specific primers. The PCR products were fluorescently labeled by primer extension with 6-arboxyfluorescein (6-FAM) 5'-labeled reporter sequence-specific primer (2 min at 95 C, 20 s at 68 C and 10 min at 72 C) and these products were digested with 5U of HpaI (New England Biolabs) for 2h at 37 C. The fragments were purified using Qiaquick PCR columns (Qiagen), analyzed on an ABI 3130xL genetic analyzer (Applied Biosystems) with peak positions identified by using a set of X-rhodamine (ROX)-labeled MapMarker1000 molecular weight standards (BioVentures). The raw capillary electrophoresis data was processed using Attagraph software (Attagene).
Turning to `C=CCNCC=C`, the result was inactive. As for `CCCCC(=O)O`, the molecule was classed as inactive. As to `C=C(C)[C@@H]1CC=C(C)CC1`, the result was inactive. Still for that read-out and setting: the value for `Cc1c(O)cccc1O` was “inactive”. The same measure, in the same setting: the value for `O=C(O)C1CCC(C(=O)O)CC1` (stereo not given) was “inactive”; that for `CC(C=O)c1ccccc1` (stereo not given) was “inactive”. The same measure, in the same setting: the value for `CCCCCCCCCC[N+](C)(CCCCCCCCCC)CCC[Si](OC)(OC)OC` was “inactive”; that for `Cc1noc(NS(=O)(=O)c2ccc(N)cc2)c1C` was “inactive”; that for `Nc1ccc(Cl)c(N)c1` was “inactive”.

As to `CCCCOC(=O)C(C)CC` (stereo not given), the molecule was called inactive. As for `NNS(=O)(=O)c1ccc(Oc2ccc(S(=O)(=O)NN)cc2)cc1`, the molecule was classed as inactive. Still for that read-out and setting: the value for `N=C1C=CC(=C(c2ccc(N)cc2)c2ccc(N)cc2)C=C1` was “inactive”. Still for that read-out and setting: with `CC12CCC(CC1)C(C)(C)O2` the entry was “inactive”; with `CCC(C)(O)CCCC(C)C` (stereo not given), “inactive”; with `C=CC(=O)NCOCCCC`, “inactive”. Consider `O=C(Cl)c1ccc(C(=O)Cl)cc1`, for which the outcome was inactive. On to `Nc1ccnc(=O)[nH]1`, for which the outcome was inactive.

For `O=C(OCc1ccccc1)c1ccc(O)cc1`, the AC50 is 158 µM (active). Take `C=C1C[C@H]2[C@@H]3C=C(C)C4=CC(=O)CC[C@]4(C)[C@H]3CC[C@]2(C)[C@@]1(OC(C)=O)C(C)=O`: the molecule was classed as inactive. Same read-out and setting: the value for `C=Cc1ccc(OC(C)=O)cc1` was “inactive”; that for `COc1ccc(C(=O)/C(Br)=C\C(=O)O)cc1` was “inactive”. Consider `O=S(=O)(O)c1ccc(N=Nc2c(O)ccc3ccccc23)cc1`, for which the call was inactive.

In the case of `CCCCC(C=O)CC` (stereo not given), the call was inactive. The same measure, in the same setting: with `CCCCNS(=O)(=O)c1ccc(C)cc1` the entry was “inactive”. As to `CCCCCCCC(=O)OCC`, the result was inactive. On the same count and under the same terms, the value for `CC(C)=NNC(N)=S` was “inactive”; that for `CCCCCCCO` was “inactive”.

As to `O=C(O)CCC(=O)O`, the outcome was inactive. On the same count and under the same terms, the value for `CC=C(C)C=CC=C(C)C` was “inactive”; that for `O=C1CCCCC1C1CCCCC1` (stereo not given) was “inactive”; that for `CCN1CCCC1=O` was “inactive”.

`CCc1cccc(C)c1N(C(=O)CS(=O)(=O)O)C(C)COC` (stereo not given): the outcome was inactive.

Consider `C=C[Si](OCCOC)(OCCOC)OCCOC`, for which the molecule was called inactive.

As to `Cc1c(C(=O)c2c[nH]n(C)c2=O)ccc(S(C)(=O)=O)c1C1=NOCC1`, the molecule was called inactive.

In the case of `COC(=O)c1ccc(C(=O)OC)c(C(=O)OC)c1`, the molecule was called inactive.

Regarding `CC1=CCC2CC1C2(C)C` (stereo not given), the molecule was called inactive. Turning to `COC(C=C(C)CCC=C(C)C)OC`, the result was inactive.

Take `CCOC(=O)C1=NN(c2ccc(Cl)cc2Cl)C(C)(C(=O)OCC)C1` (stereo not given): the AC50 is 168 µM (active). On to `COCC(=O)O`, for which the molecule was called inactive. For `O=C(O)c1ccc2c(c1)C(=O)OC2=O`, the result was inactive.

These data come from PubChem BioAssay (EPA / NIEHS).
